Source: publication PMC5540273 (PLoS ONE, 2017)

What was measured:
Settings in all cases: concentration: 1 μM, replicates: in singlicate; n = 1
CLK2 = test system: CLK2
CLK3 = test system: CLK3
CLK4 = test system: CLK4
CSF1R-autoinhibited = test system: CSF1R-autoinhibited
CSF1R = test system: CSF1R
CSK = test system: CSK
CSNK1A1L = test system: CSNK1A1L
CSNK1A1 = test system: CSNK1A1
CSNK1D = test system: CSNK1D
CSNK1E = test system: CSNK1E
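Note: KINOMEscan kinase panel screen.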

Row | SMILES | %Inh (CLK2) | %Inh (CLK3) | %Inh (CLK4) | %Inh (CSF1R-autoinhibited) | %Inh (CSF1R) | %Inh (CSK) | %Inh (CSNK1A1L) | %Inh (CSNK1A1) | %Inh (CSNK1D) | %Inh (CSNK1E)
1 | CN(C)S(=O)(=O)c1cc(-c2ccc3nccc(-c4cccc(S(N)(=O)=O)c4)c3c2)cnc1N [GSK1669921] | 86% | 21% | 54% | 0% | 7% | 0% | 14% | 49% | 0% | 33%
2 | Cc1ccc(C)c(NC(=O)NC2CCN(c3ccnc(Nc4ccc(F)cc4)n3)C2)c1 (centres unmarked) [GSK1379720] | 0% | 0% | 0% | 25% | 0% | 0% | 0% | 0% | 6% | 11%
3 | CC(C)(C)c1ccc2nccc(Nc3cccc(O)c3)c2c1 [GW856795] | 0% | 0% | 0% | 54% | 12% | 0% | 0% | 26% | 0% | 0%
4 | COc1cccc(NC(=O)NC2CCN(c3ccnc(Nc4cc(OC)c(OC)c(OC)c4)n3)C2)c1 (centres unmarked) [GSK1379763] | 11% | 0% | 0% | 6% | 34% | 15% | 0% | 0% | 0% | 0%
5 | O=C(Nc1n[nH]c2cc(-c3ccoc3)ccc12)C1CC1 [SB-738481] | 73% | 13% | 9% | 0% | 2% | 0% | 5% | 0% | 2% | 0%
6 | O=C(O)C(F)(F)F.O=C(O)C(F)(F)F.O=c1[nH]ccc2nc(N[C@@H]3CCCNC3)nc(Nc3ccc(S(=O)(=O)N4CCOCC4)cc3)c12 [GSK2177277] | 98.9% | 41% | 79% | 83% | 99.9% | 51% | 99.7% | 99.9% | 98.7% | 99.9%
7 | O=C(Nc1cccc(Oc2ccc3nc(NC(=O)C4CC4)cn3n2)c1)c1ccccc1C(F)(F)F | 73% | 32% | 0% | 88% | 100% | 11% | 0% | 24% | 0% | 20%
8 | CC(=O)Nc1nc2cnc(Nc3cc(NC(=O)c4cccc(C5(C#N)CC5)c4Cl)ccc3C)nc2s1 | 0% | 0% | 10% | 15% | 99.4% | 41% | 23% | 0% | 0% | 0%
9 | c1ccc(-c2cnc3nccnn23)cc1 [AH20685] | 0% | 0% | 11% | 14% | 0% | 0% | 0% | 0% | 11% | 0%
10 | Cl.c1ccc(-c2ccc3c(Nc4ccc5[nH]ccc5c4)ccnc3c2)nc1 [GW440138] | 0% | 8% | 19% | 36% | 75% | 0% | 0% | 0% | 13% | 27%
11 | COc1cccc(C(=O)Nc2cccc(Oc3ccc4nc(NC(=O)C5CC5)cn4n3)c2)c1 | 16% | 5% | 0% | 94.2% | 100% | 17% | 17% | 29% | 1% | 19%
12 | Cn1cc(-c2ccc3c(c2)CCN3C(=O)Cc2cccc(F)c2)c2c(N)ncnc21 [GSK2603358] | 0% | 0% | 39% | 26% | 94.7% | 14% | 5% | 0% | 20% | 77%
13 | CCn1c(-c2nonc2N)nc2c(C#CC(C)(C)O)ncc(OCCCCN)c21.O=C(O)C(F)(F)F.O=C(O)C(F)(F)F [GSK507274] | 69% | 11% | 43% | 0% | 21% | 0% | 18% | 19% | 29% | 38%
14 | COc1cccc(C2=C(Nc3ccc(Cl)c(C(=O)O)c3)C(=O)NC2=O)c1 [SB-390769] | 6% | 0% | 17% | 13% | 0% | 0% | 5% | 0% | 8% | 13%
15 | FC(F)(F)c1ccc(/C=C/c2cncnc2Nc2ccc3[nH]c(Cc4ccccc4)nc3c2)cc1 [GW709199] | 0% | 11% | 0% | 0% | 4% | 0% | 36% | 33% | 3% | 28%
16 | O=c1[nH]cc(-c2ccc(N3CCOCC3)cc2)c2sc(-c3cn[nH]c3)cc12 [GSK2276055] | 76% | 37% | 89% | 0% | 33% | 7% | 44% | 73% | 84% | 94.4%
17 | COC(=O)Nc1nc2ccc(Oc3ccc(NC(=O)Nc4cc(C(F)(F)F)ccc4F)cc3)cc2n1C.Cl [GW692089] | 0% | 0% | 0% | 0% | 86% | 0% | 0% | 0% | 0% | 0%
18 | Fc1ccc(-c2ncn(C3CCNCC3)c2-c2ccnc(Oc3ccc(-c4ccccc4)cc3)n2)cc1 [SB-245391] | 11% | 32% | 0% | 8% | 12% | 14% | 71% | 93.9% | 96.2% | 99.5%
19 | Nc1ncc(-c2cccnc2)c2scc(-c3ccc4c(c3)CCN4C(=O)Cc3ccccc3)c12 [GSK683281] | 0% | 19% | 18% | 5% | 99.2% | 23% | 21% | 4% | 13% | 35%
20 | Nc1n[nH]c2cnc(-c3ccccc3)cc12 [SB-642124] | 73% | 20% | 64% | 0% | 17% | 0% | 8% | 0% | 12% | 16%
21 | c1ccc(Oc2ccc(Nc3ccnc4cc(-c5ccc(CNCCN6CCOCC6)o5)ccc34)cc2)nc1 [GW567145] | 0% | 0% | 0% | 40% | 68% | 77% | 0% | 0% | 0% | 0%
22 | CN(c1ccc(NC(=O)Nc2cc(C(F)(F)F)ccc2F)cc1)c1ccnc(Nc2ccc(S(N)(=O)=O)cc2)n1 [GW809893] | 13% | 0% | 16% | 0% | 25% | 9% | 9% | 15% | 0% | 1%
23 | COc1cc2c(cc1OCCN1CCNCC1)ncc1c3ccc(C#N)cc3[nH]c21 | 86% | 27% | 91.7% | 98.4% | 51% | 12% | 0% | 40% | 8% | 0%
24 | COc1cc(Nc2nccc(-c3c(-c4cccc(NC(=O)c5c(F)cccc5F)c4)nn4ncccc34)n2)cc(OC)c1OC [GSK327238] | 0% | 0% | 2% | 55% | 100% | 98.1% | 7% | 0% | 23% | 94.7%
25 | COc1ccc(Nc2nccc(N3CCC(NC(=O)Nc4cccc(OC)c4)C3)n2)cc1 (centres unmarked) [GSK1379742] | 0% | 39% | 9% | 0% | 0% | 0% | 19% | 0% | 1% | 34%
26 | COc1cc(Nc2ncc3c(C)nc(-c4cc5ccccc5[nH]4)n3n2)cc(OC)c1OC [GW869516] | 75% | 36% | 43% | 0% | 0% | 13% | 0% | 30% | 0% | 15%
27 | COc1ccc(-c2coc3ccc(-c4nnc(SCc5ccc(OC)c(C(F)(F)F)c5)o4)cc23)cc1 | 1% | 0% | 18% | 7% | 0% | 16% | 0% | 0% | 0% | 0%
28 | CC(C)c1nc(-c2cccc(NS(=O)(=O)c3c(F)cccc3F)c2F)c(-c2ccnc(Nc3ccc(N4CCOCC4)nc3)n2)s1 [GSK2008607] | 0% | 0% | 0% | 0% | 86% | 98% | 0% | 0% | 0% | 4%
29 | Cl.c1ccc(-c2ccc3c(Nc4ccc5[nH]ncc5c4)ccnc3c2)nc1 [GW440137] | 67% | 12% | 21% | 0% | 27% | 0% | 0% | 0% | 27% | 41%
